From publication PMC6919601, “Identification of Plasmodium dipeptidyl aminopeptidase allosteric inhibitors by high throughput screening” (PLoS ONE, 2019)
About 230 (0.21%) of roughly 110,000 compounds showed an effect of 50% or more. This excerpt belongs to a sample that is enriched for strong results.

These compounds were tested against DPAP1 (Plasmodium falciparum, UniProt Q8IIJ9) (assay: primary screen, percent inhibition; read by cleavage of a fluorogenic dipeptide substrate; higher = more effect of the substance).
Parameters: species or system P. falciparum D10 trophozoite lysates; single well
Protocol: HTS was performed in black 384-well plates. The first and last two columns of each plate contained our negative (DMSO) and positive (10 μM JCP410) controls, and the 20 central columns the test compounds at 10 μM. Compounds were first diluted 50-fold into assay buffer (50 mM sodium acetate, 5 mM MgCl2, 10 mM β-mercaptoethanol, and 0.1% CHAPS, pH 5.5) from a 10 mM DMSO stock plates. One microliter of this 200 μM intermediate stock plate was dispensed into the assay plate. […] After 30 min, the reaction was quenched with 20 μL of 0.5 M acetic acid, and the fluorescent intensity measured at 523 nm (λex = 492 nm) using an Analyst HT multimode plate reader (Molecular Devices).
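Further: 30 min substrate incubation versus DMSO and 10 µM JCP410 controls.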

Chain of DPAP1 (Q8IIJ9 whole entry, looked up): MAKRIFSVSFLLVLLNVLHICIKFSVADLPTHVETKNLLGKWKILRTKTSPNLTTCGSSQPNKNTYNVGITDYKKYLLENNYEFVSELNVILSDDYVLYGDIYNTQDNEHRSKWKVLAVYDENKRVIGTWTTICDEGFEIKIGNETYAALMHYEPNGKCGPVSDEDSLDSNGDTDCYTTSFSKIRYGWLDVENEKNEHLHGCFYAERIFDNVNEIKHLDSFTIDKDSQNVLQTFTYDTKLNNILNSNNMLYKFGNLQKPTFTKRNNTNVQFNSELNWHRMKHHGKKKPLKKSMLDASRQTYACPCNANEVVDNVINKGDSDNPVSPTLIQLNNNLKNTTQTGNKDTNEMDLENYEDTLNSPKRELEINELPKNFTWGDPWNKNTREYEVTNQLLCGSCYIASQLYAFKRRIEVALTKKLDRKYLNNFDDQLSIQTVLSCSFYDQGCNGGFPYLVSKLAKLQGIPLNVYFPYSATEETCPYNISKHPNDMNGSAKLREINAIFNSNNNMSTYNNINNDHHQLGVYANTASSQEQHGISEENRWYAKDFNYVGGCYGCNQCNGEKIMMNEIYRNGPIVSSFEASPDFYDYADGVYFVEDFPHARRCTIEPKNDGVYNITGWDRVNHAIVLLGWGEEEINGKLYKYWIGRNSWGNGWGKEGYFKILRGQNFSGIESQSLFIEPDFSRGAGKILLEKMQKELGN

Row | Structure (SMILES) | % Inhibition @ 10 uM
1 | CCCN1C(=O)c2n[nH]c(C)c2C1c1cccnc1 (centres unmarked) | -4.67%
2 | Cc1nc(NC(=O)c2cc(Cl)ccc2Cl)ccc1Br | 0.755%
3 | Brc1ccc(-c2cn3nc(C4CCCCC4)sc3n2)cc1 | -2.71%
4 | COc1cc(CN2CCN(c3ccccc3C)CC2)cc(OC)c1 | 1.9%
5 | CCOC(=O)c1c(C)nc(C)c(C(=O)OCC)c1-c1ccccc1 | 1.57%
6 | Cc1nnc2c(NCc3ccco3)nc3ccc(C(=O)c4ccccc4)cc3n12 | -6.09%
7 | CCc1ccc(C2CC(=O)N3CN(Cc4ccccc4)CSC3=C2C#N)cc1 (centres unmarked) | 39.2%
8 | C=CC/N=C/C1=C(O)CC(C)(C)CC1=O | -3.06%
9 | Cc1ccc2c(c1)-c1onc(C(=O)NCCCOC(C)C)c1CO2 | 1.97%
10 | Cc1cc2c(c(S)n1)C(=O)O/C2=C\c1c[nH]nc1-c1cccs1 | 43.6%
11 | C1CCN(CCCNC2C3CC4CC(C3)CC2C4)C1 (centres unmarked) | -0.192%
12 | OC1(c2ccc(Br)cc2)CCN(Cc2cccc(Cl)c2)CC1 | -3.6%
13 | CN(Cc1ccccc1)Cc1ccc(O)cc1 | -1.78%
14 | CC(C)Oc1ccc(C(=O)CCNC(C(=O)O)C(C)C)cc1 (centres unmarked) | 59.7%
15 | CCCCCCc1cc2cc(C#N)c(=O)oc2cc1O | 67.5%
16 | CCn1c(=S)[nH]c2sc3c(c2c1=O)CCC3 | 64.7%
17 | Cc1ccc(-c2nnc(SCC(=O)N3CCC(C)CC3)o2)cc1C | 1.3%
18 | O=c1[nH]c(=S)[nH]c2sc3c(c12)CCC1(CCCCC1)C3 | 5.93%
19 | NS(=O)(=O)c1ccc(NC(=O)c2cccs2)cc1 | 7.24%
20 | N#Cc1c(C(F)(F)F)cc(-c2cccs2)nc1SCC(=O)NC1CC1 | 1.76%
21 | Cc1nn(-c2ccccc2)c2sc(-c3nnc(S)o3)cc12 | 64.9%
22 | COc1ccc(C2CC(=O)N3CN(CCC(C)C)CSC3=C2C#N)cc1OC (centres unmarked) | 46.8%
23 | CCC(C(=O)NCc1ccc(OC(C)C)cc1)n1nc(C)c2sc3ccccc3c2c1=O (centres unmarked) | 2.8%
24 | c1ccc(C2CCC(NCc3ccncc3)CC2)cc1 (centres unmarked) | 97.8%
25 | N#Cc1c(S)nc2c(c1-c1ccncc1)CCCC2 | 30.8%

Row | Structure (SMILES) | % Inhibition @ 10 uM
26 | CCCCN(CC)C(=O)c1noc2c1COc1ccccc1-2 | -1.72%
27 | C=CCSc1nnc(NC(=O)Cc2coc3ccc(C)cc23)s1 | 1%
28 | N#CC1=C(N)SC(N)=C(C#N)C1c1ccc(Cl)cc1 | 50.8%
29 | CCOc1ccc(C2CC(=O)N3CN(Cc4cccnc4)CSC3=C2C#N)cc1 (centres unmarked) | 56%
30 | Cc1cccc(Cc2c(C)nc3c(C(=O)NCCc4ccccc4)cnn3c2C)c1 | -16.3%
31 | COc1ccc(CC(=O)Nc2sc3c(c2C(N)=O)CCCCC3)cc1OC | 57%
32 | N#CCNC(=O)[C@H](CC1CCCCC1)NC(=O)c1sccc1Br | 1.35%
33 | Cc1ccc(NS(=O)(=O)c2ccc(NC(=O)COc3ccccc3)cc2)c(C)c1 | -4.7%
34 | Cc1cccc(CCNC(=O)c2cc3c(s2)-c2ccccc2OC3)c1 | -4.85%
35 | CCOC(=O)c1sc(-c2ccccc2)nc1-c1ccc([N+](=O)[O-])cc1 | 2.86%
36 | COc1ccc(C2CC(=O)N3CN(CCCc4ccccc4)CSC3=C2C#N)cc1OC (centres unmarked) | 30.5%
37 | CC12CC3CC(C)(C1)CC(OCCNC(=O)c1noc4c1COc1ccccc1-4)(C3)C2 | 49%
38 | Cc1ccc2c(c1)c1c3n2CCN(Cc2ccccc2)C3CCC1 (centres unmarked) | 1.26%
39 | Cn1c2ccccc2c2cnn(CC(=O)N3CCN(c4ncccn4)CC3)c(=O)c21 | 53.7%
40 | CSc1nnc2c(n1)[nH]c1ccc(C)cc12 | 2.51%
41 | CS(=O)(=O)c1sc2nc(-c3cccs3)cc(-c3ccccc3)c2c1N | 64.2%
42 | COc1ccc(C(=O)CCNCCC(=O)O)cc1 | 30.1%
43 | CC(C)CSc1nc(N)c2c3c(sc2n1)CCC3 | 81.4%
44 | O=C(NCC1CCCO1)C1CCC(CNS(=O)(=O)c2cccc3nsnc23)CC1 (centres unmarked) | 4.54%
45 | O=C1C(Nc2cccc(O)c2)=C(N2CCCCC2)C(=O)c2ccccc21 | 0.162%
46 | CC(C)C1Nc2c(C(=O)O)cccc2C2C=CCC21 (centres unmarked) | -1.2%
47 | O=C1N=C(N2CCN(C3=NC(=O)/C(=C\c4cccc(O)c4)S3)CC2)S/C1=C\c1cccc(O)c1 | 6%
48 | COCCN1C(=O)/C(=C/c2cccc(C)c2)S/C1=N\c1ccccc1 | 64.4%
49 | CC(C)CCN1CSC2=C(C#N)C(c3ccc(Cl)cc3)CC(=O)N2C1 (centres unmarked) | 54.6%
50 | Cc1nsc2ccc3sccc3c12 | 1.72%

Row | Structure (SMILES) | % Inhibition @ 10 uM
51 | Cc1oc2ncnc(N3CCOCC3)c2c1C(=O)N(C)Cc1ccco1 | 4.76%
52 | Cc1ccc(-c2cc(C(F)F)n3ncc(C(=O)NC(C)c4ccccc4)c3n2)cc1 (centres unmarked) | 0.778%
53 | O=C(CSc1ccc(-c2cccs2)nn1)N1CCOCC1 | 5.85%
54 | O=C1CC(Sc2ccccn2)C(=O)N1c1ccc(Br)cc1 (centres unmarked) | 2.38%
55 | COCCCNC(=O)Cc1coc2ccc3ccccc3c12 | 2.01%
56 | CC1CCN(C(=O)Cn2cnc3c(nnn3Cc3ccccc3F)c2=O)CC1 | 24%
57 | Cc1cccc(CCNC(=O)c2noc3c2COc2ccccc2-3)c1 | 75.2%
58 | COc1ccc(C2C3CCc4cc(OC)ccc4C3=NN2/C(C)=C/C(C)=O)cc1 (centres unmarked) | 58.5%
59 | CCSc1c(S)cnn(-c2ccccc2)c1=O | 1.7%
60 | COc1cc(C2CC(=O)N3CN(Cc4ccco4)CSC3=C2C#N)ccc1O (centres unmarked) | 17.5%
61 | Cc1cc2ccccc2n1-c1ccc(C(=O)N2CCCCCC2)s1 | 3.12%
62 | CC(NCC(O)Cn1nnnc1-c1ccccc1)c1ccccc1 (centres unmarked) | 2.5%
63 | Cc1cc(C)c2c(n1)SCC(=O)N2CC(=O)NCc1cccc(Cl)c1 | -6.01%
64 | COC(=O)CSc1nc(C)c(C)c(C)c1C#N | 4.15%
65 | CCCCCn1c(Br)nc2c1c(=O)[nH]c(=O)n2C | 4.41%
66 | CC1=C(C(=O)Nc2ccc(Br)cc2)C(c2ccc(Cl)cc2)NC(=O)N1 (centres unmarked) | 1.35%
67 | O=C(CC1(O)C(=O)Nc2ccc(Br)cc21)c1ccc2ccccc2c1 (centres unmarked) | 4.03%
68 | CC(=O)c1c(C)nc(S)c(C#N)c1-c1ccc(Cl)cc1 | 33.7%
69 | CCOc1ccc(C2c3c(-c4ccccc4O)n[nH]c3C(=O)N2Cc2ccco2)cc1OC (centres unmarked) | 0.366%
70 | Cc1cc(C)c2c(=O)n(CC(=O)NCc3ccc4c(c3)OCO4)sc2n1 | 12%
71 | COCCNC(=O)CSc1[nH]c(-c2cccc(OC)c2)nc1-c1ccccc1 | 0.163%
72 | CCOC(=O)/C=C(\C)N1N=C2c3ccc(OC)cc3CCC2C1c1cccc(F)c1 (centres unmarked) | 73.1%
73 | COc1ccc(S(=O)(=O)Nc2cccc(C(C)=O)c2)cc1 | -1.92%
74 | CCCCCCc1cc2cc(-c3csc(N)n3)c(=O)oc2cc1O | 1.12%
75 | Cc1nc(NC(=O)c2ccccc2Cl)ccc1Br | -2.67%

Row | Structure (SMILES) | % Inhibition @ 10 uM
76 | N#CC1=C2SCN(Cc3ccccc3)CN2C(=O)CC1c1ccc(Cl)cc1 (centres unmarked) | 42.2%
77 | O=C(O)CSC12CC3CC(CC(C3)C1)C2 | -0.415%
78 | Cc1ccc(S(=O)(=O)Nc2nc3ccccc3nc2N2CCCCC2)cc1 | -0.969%
79 | COc1ccc(CN2CCN(Cc3cccc(F)c3)CC2)c(OC)c1OC | 5.99%
80 | CC(=O)c1cccc(NS(=O)(=O)c2ccc(Oc3ccccc3Cl)cc2)c1 | -3.87%
81 | COc1ccccc1NC(=O)/C=C\C(=O)O | 1.63%
82 | Cc1nnc2c(NCc3ccc4c(c3)OCO4)nc3ccc(C(=O)c4ccccc4)cc3n12 | 79.7%
83 | COc1cc(C2c3c(-c4ccccc4O)n[nH]c3C(=O)N2Cc2ccco2)ccc1O (centres unmarked) | -3.12%
84 | Cn1nc(C(=O)NCc2ccc3c(c2)OCO3)c2c1-c1ccccc1S(=O)(=O)C2 | -3.8%
85 | O=C1NC(=O)/C(=C\c2ccc(-c3ccc(Cl)c(C(=O)O)c3)o2)S1 | 8.24%
86 | Cc1ccc(C2=CC(c3cccs3)n3ncnc3N2)cc1C (centres unmarked) | 1.86%
87 | CCOC(=O)c1cc(C)n(CC2CCC(C(=O)Nc3cccc(C)n3)CC2)c1C (centres unmarked) | -0.943%
88 | CSc1ccc(CN2CCN(c3cccc(Cl)c3)CC2)cc1 | 0.847%
89 | NC(=O)c1c(NC(=O)C2CCC2)sc2c1CCCCC2 | 7.35%
90 | Cc1ccc2oc(=O)c3cc(C(=O)N4CCC(C)CC4)sc3c2c1 | 0.809%
91 | Cc1cc(C)c(C#N)c(S)n1 | 89.9%
92 | N#CC1=C2SCN(Cc3ccco3)CN2C(=O)CC1c1ccc(Cl)cc1 (centres unmarked) | 42.2%
93 | COc1cc(C2=N/C(=C\c3ccc(SC)cc3)C(=O)O2)cc(OC)c1OC | -20.1%
94 | CCSc1nc(=O)n(-c2ccccc2)c(C)c1C(C)=O | -5.51%
95 | COc1ccc(C2=CC(c3ccc(F)c(Br)c3)n3nnnc3N2)cc1 (centres unmarked) | 1.73%
96 | COc1ccc2cc3cc(C(=O)N4CCN(Cc5ccccc5)CC4)sc3nc2c1 | 4.61%
97 | CC(C)(C)c1ccc(C(CC(=O)O)NS(=O)(=O)Cc2ccccc2)cc1 (centres unmarked) | 2.72%
98 | Cc1ccc2c(c1Br)C1(C(=O)N2)C(C#N)=C(N)Oc2cc(N)ccc21 (centres unmarked) | 5.35%
